In the library only some 4% were active in any assay of this set; here they are far more common.
Peg3 prom inh = Peg3 promoter activity inhibition; inhibition, % at 20 µM; AID 588405; HeLa PEG-Prom luciferase reporter, luminescence, overnight; actives 1.7% (n = 360,000);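 active = inhibition of at least 50% at 20 µM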
MITF TRPM1 inh = MITF TRPM1 promoter inhibition in SK-MEL-5 cells; SK-MEL-5 TRPM1 promoter luciferase, 24 h; inhibition, % at 12.5 µM; actives 0.83% (n = 330,000); AID 488899;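 active = mean inhibition across replicates of 60% or more, whatever share of single replicates reaches that level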
TROY NFkB inh = TROY signaling inhibition; actives 0.98% (n = 360,000); inhibition, % at 10 µM; AID 1347056; Q293 LMP1-TROYcd NF-kB luciferase reporter, 4 h;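 active = compounds whose plate-normalised and pattern-corrected inhibition of the luciferase reporter signal at the single screening dose is 50% or more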
TWEAK-Fn14 inh = inhibitors of TWEAK-Fn14 interaction signaling | TWEAK-stimulated Fn14 reporter cells, luciferase luminescence, 8 h | actives 2% (n = 360,000) | inhibition, % at 10 µM; in the data active = inhibition above about 50%
LMP1 NFkB inh = reduces LMP1-driven NF-kappaB luciferase signal | inhibition, % at 12.5 µM | AID 504558 | actives 0.69% (n = 350,000) | LMP1-induced NF-kappaB luciferase reporter cells, luminescence; in the data active = inhibition above about 41%;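 note: 0% = neutral control wells and 100% = reference inhibitor control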
HIF-2a inh = blocks HIF-2a reporter activity; 786-0 RCC cells HIF-2a reporter, luciferase luminescence, overnight; actives 0.72% (n = 360,000); inhibition, % at 18.8 µM;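 active = inhibition of the luminescence signal of 40% or more relative to plate controls, in a single-dose primary screen at 18.75 µM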
* marks the source's active call; other numbers are inactive results; / = no result shown.

SMILES | Peg3 prom inh | MITF TRPM1 inh | TROY NFkB inh | TWEAK-Fn14 inh | LMP1 NFkB inh | HIF-2a inh
CC(=O)Nc1ccc(-c2ccnc(-c3ccc(NC(C)=O)cc3)n2)cc1 | -17 | 2 | -15 | 62* | -4 | -6
CC(C)Oc1cccc(C(=O)Nc2nnc([C@@H]3C[C@H](O)[C@@H](CO)O3)s2)c1 | -2 | / | 13 | -9 | / | 1
CC1CCN(C(=O)C(C)NCc2ccc(F)cc2)CC1 (stereo not given) | -4 | 10 | -27 | -2 | 9 | 4
Cc1[nH]c2ccccc2c1C(=O)CN1CCCCC1C (stereo not given) | 1 | 4 | / | 79* | -9 | 6
CN(C)c1cccc(C(=O)OCC(=O)Nc2ccccc2-c2ccccc2)c1 | -10 | 7 | 21 | -2 | 1 | 19
CCN(CC)CC(O)Cn1c(C)c(-c2ccccc2)c2cc([N+](=O)[O-])ccc21 (stereo not given) | 75* | -16 | -38 | -12 | 2 | -8
CC(=O)NC(c1ccc(F)c(F)c1)c1nc(-c2ccccc2C)cs1 (stereo not given) | 7 | / | -16 | -14 | / | -12
COc1ccc(C(=O)NC(=S)NNC(=O)[C@H]2C[C@@H]2c2ccccc2)cc1OC | 61* | -3 | -7 | -11 | -28 | 21
CCc1nc2ccc(C(=O)Nc3ccc(Cl)c(Cl)c3)cn2c1N(C)Cc1ccc(OC)cc1 | -96 | / | -17 | -3 | / | -277
CC(C)NC(=O)N(C)C[C@H]1Oc2c(NC(=O)Nc3ccc4c(c3)OCO4)cccc2C(=O)N([C@H](C)CO)C[C@@H]1C | -5 | -9 | -15 | 4 | 83* | -19
O=C(NCCCN1CCCC1=O)c1ccc(NS(=O)(=O)c2cccc([N+](=O)[O-])c2)cc1 | 8 | 1 | 1 | 0 | -2 | 11
NS(=O)(=O)c1ccc(CNC(=O)/C=C/c2cccc(Cl)c2)cc1 | 10 | 7 | -1 | 7 | 7 | 15
COC(=O)c1c(C)[nH]c(C(=O)/C=C/c2ccccc2F)c1C | -285 | -83 | 60* | 51* | -25 | -305
OC[C@@H]1CN(Cc2cccs2)C[C@H](n2cnc3c(NCc4ccncc4)ncnc32)O1 | 21 | / | -11 | 4 | / | 4
Cc1nc(N2CCN(C(=O)c3ccco3)CC2)c(C#N)c2c1CCCC2 | -31 | -27 | 16 | -23 | 10 | -92
CC1C(=O)N(Cc2cn(Cc3ccco3)nn2)CCS(=O)(=O)N1Cc1ccc(-c2cccc(N(C)C)c2)cc1 (stereo not given) | -14 | / | -4 | -2 | -3 | -17
c1ccc2sc(-c3ccc4c(c3)OCO4)nc2c1 | -62 | 5 | 11 | 74* | 22 | -57
O=C(Cn1cnc2c(OCc3ccccc3)ncnc21)N[C@H](CO)Cc1cc2ccccc2[nH]1 | 5 | 4 | 3 | -1 | 6 | 1
CC(C)OCCCNC(=O)c1cc(S(=O)(=O)N2CCc3ccccc32)cn1C | 16 | / | 0 | 2 | -4 | 7
NS(=O)(=O)c1cc(C(=O)NCC2CCCCC2)ccc1Cl | -15 | -8 | 5 | -8 | -1 | -14
CCN(CC)c1ccc2cc(NC(=O)CCC(=O)O)c(=O)oc2c1 | 44 | 92* | 69* | 91* | 38 | 84*
CCOC(=O)c1c(C)[nH]c(C)c1S(=O)(=O)NCc1cc(C)ccc1C | 12 | 3 | 3 | -8 | -6 | -7
CN(Cc1ccc(OC(F)F)cc1)C(=O)c1cccc(S(=O)(=O)N2CCN(c3ccccc3)CC2)c1 | 25 | 43 | 37 | 73* | 23 | 14
O=C(NC(Cc1c[nH]c2ccccc12)C(=O)N1CCOCC1)c1cccs1 (stereo not given) | 12 | 15 | -11 | 24 | -1 | 6
COc1ccccc1CN(Cc1nc2ccccc2c(=O)[nH]1)S(=O)(=O)c1ccc2ccccc2c1 | 58* | 42 | 47 | 55* | 10 | 9
CCOC(=O)COc1ccccc1/C=C\[N+](=O)[O-] | 110* | 97* | 87* | 104* | 15 | 92*
N#CCc1cnc2ccccc2n1 | -4 | 4 | -16 | -4 | 8 | -16
O=C(CSc1ccccc1)Nc1ccc(-c2nc3ccccc3[nH]2)cc1 | -196 | -44 | -48 | -44 | -18 | -125
Cc1ccsc1/C=N/Nc1ccc(F)cc1F | -312 | -85 | -39 | -28 | -23 | -254
CC(=O)N1CCN(c2ccc(NC(=O)c3ccc(C(C)(C)C)cc3)cc2)CC1 | -15 | -28 | 52* | 20 | 3 | -93

High-throughput results (PubChem)
